Assay outcomes from PubChem.
TDP1 cell CPT: growth inhibition of DT40 Tdp1-/-;hTDP1 cells with camptothecin (screen for TDP1 inhibitors); Potency, µM (series often up to 46.2 µM), most hits filed as inhibitors; chicken DT40 Tdp1-/-;hTDP1 cells + 20 nM CPT, ATP luminescence, 48 h; AID 686979; hit rate 12% among 420,000; further: nearly all actives have a fitted effect of over 55% in size
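Chicken DT40 Tdp1-/- cells stably complemented with human TDP1 were seeded at 400 cells/well in medium containing 20 nM camptothecin, exposed to pin-transferred compounds, and grown at 37 °C for at least 48 hr. Viability was read as ATP luminescence.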
TDP1 cell noCPT: qHTS for Inhibitors of human tyrosyl-DNA phosphodiesterase 1 (TDP1): qHTS in cells in absence of CPT; AID 686978, 2013; DT40 Tdp1-/- hTDP1 cells, no CPT, ATP luminescence, 48 h; hit rate 15% among 420,000; Potency, µM (top dose mostly 46.2 µM), most hits filed as inhibitors; further: nearly all actives have a fitted effect of over 55% in size
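Cells were dispensed at 400 per well, compounds added by pin tool, plates incubated ≥48 hr at 37 °C, then CellTiter-Glo added for 30 min at room temperature before luminescence reading. Line: DT40 Tdp1-/- complemented with hTDP1; camptothecin omitted.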
HepG2 viability: HepG2 cytotoxicity, counter-screen for TGF-b inhibitors. hit rate 0.76% among 410,000. Potency, µM (highest dose often 46.1 µM), most hits filed as cytotoxic. HepG2 CAGA-GFP viability, ATP luminescence, 18 h
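HepG2 CAGA-GFP cells (1000/well, DMEM with 1% FBS) received compound, then TGF-beta at 500 pg/mL final, and were incubated 18 hours at 37 degrees C. Viability was read by CellTiter-Glo luminescence. Media-only wells were set as complete cell-killing and DMSO as no toxicity.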
ASM inhibitor: human S-ASM enzyme inhibition; P17405; placental ASM, HMU-PC fluorogenic substrate, 60 min; Potency, µM (highest dose often 57.5 µM), hits mostly inhibitors; hit rate 0.006% among 340,000
Target sequence (P17405 47-631 limits assumed): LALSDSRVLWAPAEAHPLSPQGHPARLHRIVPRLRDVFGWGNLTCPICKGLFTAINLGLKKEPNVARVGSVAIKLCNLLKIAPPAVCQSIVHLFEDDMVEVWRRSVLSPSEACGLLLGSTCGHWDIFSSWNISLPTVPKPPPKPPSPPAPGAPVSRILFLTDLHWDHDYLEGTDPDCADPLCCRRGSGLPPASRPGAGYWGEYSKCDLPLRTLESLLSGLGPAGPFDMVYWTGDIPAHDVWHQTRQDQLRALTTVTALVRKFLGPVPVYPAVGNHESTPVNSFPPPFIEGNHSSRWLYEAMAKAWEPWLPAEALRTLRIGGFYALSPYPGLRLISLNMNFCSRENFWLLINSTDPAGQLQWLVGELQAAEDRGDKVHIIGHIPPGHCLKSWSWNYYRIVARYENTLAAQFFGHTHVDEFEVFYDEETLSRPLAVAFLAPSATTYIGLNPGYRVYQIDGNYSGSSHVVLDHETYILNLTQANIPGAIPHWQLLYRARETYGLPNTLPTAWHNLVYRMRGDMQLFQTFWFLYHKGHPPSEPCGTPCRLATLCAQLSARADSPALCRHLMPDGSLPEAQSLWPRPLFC
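qHTS format. ASM enzyme prepared from human placenta hydrolyses the fluorogenic substrate HMU-PC0 (9 uM final) over 60 min at 37 °C after a 10 min compound preincubation.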
TGFb inhibitor: blocks TGF-b signaling. HepG2 CAGA-GFP TGF-b/SMAD3 reporter, GFP fluorescence, 18 h; TGF-beta stimulated, 500 pg/mL final. Potency, µM (highest dose often 46.1 µM), most hits filed as inhibitors. hit rate 1.2% among 410,000. AID 588855; further: nearly all actives have a fitted effect of over 65% in size
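HEPG2 CAGA-GFP, 1000 cells/well; 2 h settle, 37 C; cpd via pin tool; TGF-b 500 pg/mL final; 18 h, 37 C; GFP imaging ex488/em500-530; %Activity normalised to -TGF-b and +DMSO controls; CRC fit, curve class.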
IL-1B inflam inh: blocks inflammasome-driven IL-1 beta release; hit rate 4.7% among 360,000; AID 743279; activity change, % at 57.5 µM; THP-1 LPS/ATP IL-1B secretion, AlphaLISA, 16 h; active compounds read low; in the data active means activity change below about -50%; inconclusive means mostly about -30% to -49%
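Secreted IL-1B measured by AlphaLISA bead assay after 16 h compound exposure of THP-1 cells; compounds (final up to 57.5 uM) added 1 h before LPS (250 ng/mL) and ATP (1.25 mM) stimulation; lower signal means less secretion.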
Hits are given with their value; 0 = inactive; ? = inconclusive; - = no result shown. Sampled rows, rich in hits. Any-hit rate of the full collection: about 19%. Unless noted, the call rests on the fitted dose curve; in most records, active means well fitted curve in the direction sought with a large enough effect; inconclusive means small, poorly fitted or top-dose-only effect, or another doubt; inactive means no such curve, though single readings can be large; an effect the other way counts as inactive or inconclusive.

SMILES	TDP1 cell CPT	TDP1 cell noCPT	HepG2 viability	ASM inhibitor	TGFb inhibitor	IL-1B inflam inh
O=C(c1ccc(CSc2ccc(Cl)cc2)cc1)N1CCCC1	?	?	0	0	?	0
Cc1sc(NC(=O)C2CCCCC2C(=O)O)c(C(N)=O)c1-c1ccc(C(C)(C)C)cc1 (configuration not stated)	0	0	0	0	0	0
COc1ccnc(NCc2cccnc2)c1C#N	0	29µM	0	0	0	0
Cc1nc([N+](=O)[O-])c(Br)n1CC(=O)c1ccccc1	18µM	8.2µM	0	0	?	?
CCc1c(-c2ccc(OC)cc2)ncn1Cc1cccc(-c2ccccc2)c1	7.3µM	4.6µM	-	-	-	0
O=C(NCC(=O)N1CCN(Cc2ccccc2)CC1)c1ccc(Cl)cc1	?	?	0	0	0	?
Cc1cc(N2CCCCC2)nc(SCC(=O)c2ccccc2)n1	?	12µM	0	0	0	0
Cc1cc(C)n2nc(CNS(=O)(=O)c3cccc(Cl)c3)nc2n1	0	0	0	-	0	-
COc1ccc(CC2(CO)CCN(Cc3cnn(-c4ccc(F)cc4)c3)CC2)cc1	0	?	0	0	0	0
CCOc1ccc(NC(=O)c2ccc(F)c(S(=O)(=O)N(Cc3ccc(C(=O)OC)cc3)Cc3ccc(OC)c(OC)c3)c2)cc1	0	0	0	-	0	-
O=C(/C=C/c1ccc(OCc2ccccc2)cc1)c1cccs1	0	0	-	-	-	-
CCOc1ccc(C(=O)Nc2ccc3c(c2)OCCO3)cc1	0	0	0	0	0	0
COC(=O)c1c(NC(=O)CN2C(=O)NC3(CCCCC3C)C2=O)sc2c1CCC2 (configuration not stated)	?	?	0	0	0	-52
Cc1ccc(Cn2c(C(C)Nc3nc(-c4ccc(C)cc4)cs3)nc3cc(Cl)c(Cl)cc32)cc1 (configuration not stated)	?	0	0	0	0	0
OCC1(CCOc2ccccc2)CCN(Cc2ccc(OC(F)F)cc2)CC1	0	?	0	0	0	-91
Cc1ccc2onc(CC(=O)Nc3cc(F)ccc3F)c2c1	0	0	0	-	-	-
O=C(NCc1ccc(F)cc1)c1cc(C2CCCCN2C(=O)c2ccccc2)on1 (configuration not stated)	?	?	0	-	0	0
CCOC(=O)C1(Cc2cccc(OC)c2)CCN(Cc2cccn2-c2ccccn2)CC1	0	?	0	0	3.2µM	0
CCOc1ccc2nc(N3CCCC3C(=O)N3CCC(c4nc5ccccc5o4)CC3)nc(C)c2c1 (configuration not stated)	0	0	-	-	-	-
CCOC(=O)c1c(S(=O)(=O)NCC(=O)N2CCN(c3cccc(OC)c3)CC2)c(C)n(C)c1C	0	0	0	0	0	0
Cc1ccccc1NC(=O)c1cccc2nc3ccccc3nc12	?	23.1µM	0	0	0	0
CCC(=O)N1CCN(c2ccc(Cl)cc2NC(=O)c2ccc3c(c2)OCCO3)CC1	16.4µM	?	0	0	0	0
CC(C)(C)n1ncc2c(=O)n(Cc3ccc(F)cc3)cnc21	-	-	0	-	0	-
COC(=O)c1c(C)oc(C)c1S(=O)(=O)N(C)C1CCCCC1	0	?	0	0	0	0
COc1ccc(-c2cc(C(=O)NC3CCCC3)c3ccccc3n2)cc1	?	?	0	0	0	0
SMILES	TDP1 cell CPT	TDP1 cell noCPT	HepG2 viability	ASM inhibitor	TGFb inhibitor	IL-1B inflam inh
O=C(OCc1ccccc1)N1CCC2CC1c1ccc(N3CCOCC3)cc12 (configuration not stated)	?	?	0	-	0	0
CC(=O)Nc1ccc(-c2csc(NCc3ccco3)n2)cc1	0	0	0	0	0	0
Cc1cc(S(=O)(=O)Nc2c(C)nc3nc[nH]n3c2=O)ccc1F	0	0	0	0	0	0
CCOc1ccc(-c2nc(CSCC(=O)N3CCN(c4cccc(OC)c4)CC3)c(C)o2)cc1	23µM	?	0	0	0	0
C=CCN(CC=C)CCCOc1ccc(C)cc1OC	0	?	0	0	0	0
COc1cc2[nH]c(=O)n(Cc3ccc(C(=O)N4CCN(c5cc(Cl)ccc5C)CC4)cc3)c(=O)c2cc1OC	2.3µM	5.2µM	0	-	0	-
COc1cc(C2=NOC(C(=O)NCc3ccc(F)cc3)C2)cc(OC)c1OC (configuration not stated)	0.82µM	0.581µM	0	0	0	0
CN(C)c1cc[n+](/C(C(=S)Nc2ccc(SC(F)F)cc2)=C(/[O-])c2ccccc2)cc1	13µM	10.3µM	0	0	0	0
CCC(C)NC(=O)CSc1nc2c(sc3ccccc32)c(=O)n1Cc1ccccc1Cl (configuration not stated)	?	3.3µM	0	-	0	-
Cc1ccc(Cl)cc1NC(=O)c1cnc(N2CCCCC2)c2ccccc12	18.4µM	13µM	0	-	?	-
CCCn1c(SCC(=O)NCC(=O)Nc2ccc(F)c(F)c2F)nc2ccccc2c1=O	0	?	0	0	0	0
O=C(COc1ccc([N+](=O)[O-])cc1)NCC1(N2CCOCC2)CCCCC1	0	?	0	-	0	-
O=C(Nc1oc2ccccc2c(=O)c1-c1ccc2c(c1)OCO2)c1ccco1	0	0	0	-	0	0
O=C(CNCc1ccccc1)Nc1ccc(Oc2ccccc2)cc1	0	?	0	0	0	-58
COc1cccc(-c2nn(-c3ccc(F)cc3)cc2C(=O)NCC2CCCO2)c1 (configuration not stated)	23µM	23µM	0	0	?	0
COc1cccc(C2CC(c3cccs3)=NN2S(C)(=O)=O)c1 (configuration not stated)	0	0	0	0	0	0
Cc1ccc(NC(=O)Cc2ccc(Cl)cc2)cc1S(=O)(=O)N1CCCCCC1	?	?	0	0	?	?
O=C(Nc1ccc(F)cc1)c1nc2c(nnn2Cc2cccc3ccccc23)c(=O)[nH]1	?	14.6µM	0	0	0	-98.4
